Laboratory results from PubChem BioAssay AID489038 (National Center for Advancing Translational Sciences (NCATS), 2010).
Inconclusive results are not listed. Where a call stands in place of a potency, no number is given. Active and inactive are the calls of the source. Calls follow the shape of the dose curve; as a rule, active = well fitted inhibition curve with a large enough effect; inconclusive = small, poorly fitted or top-dose-only effect, or effect the other way; inactive = no such curve, though single readings can be large or run the other way.

Assay: DHR3 selectivity assay for inhibitors of ROR gamma transcriptional activity
Conditions: Drosophila S2 Gal4-DHR3 UAS-luciferase, 20 h; series mostly up to 92.2 µM
From the text: NIH Molecular Libraries Probe Production Network [MLPCN] NIH Chemical Genomics Center [NCGC] MLPCN Grant: R03 DA026211-01 Assay Provider: Dan Littman, New York University Assay Overview: The retinoic acid-related orphan receptor (ROR) gamma is a transcription factor that has a central role in the differentiation of Th17 cells, a subset of T helper cells that secrete the inflammatory cytokines IL-17A, IL-17F, and IL-22. Th17 cells have been implicated in graft versus host disease, autoimmune disease and asthma. RORgamma is induced in naive T helper cells in the presence of TGF-beta combined with IL-6, IL-21, or IL-23, and thereafter directs the expression of the Th17 lineage cytokines. To identify […] inhibitors, a Drosophila Schneider cell line was stably transfected with two vectors: a gene expressing a fusion of the Gal4 DNA binding domain and the transactivation domain of the Drosophila Hormone Receptor 3 (DHR3), under the control of the metallothionine promoter and a Photinus luciferase reporter regulated by the Gal4 binding site enhancer, UAS. […] Small molecule inhibitors that inhibit components common to the RORgamma and DHR3 assays, such as proteins that interact with general nuclear hormone receptors, will be active in both assays and thus scored as nonselective.
Assay Protocol Summary: For screening, 600 cells in 4 uL/well were dispensed into white solid 1536-well plates (Grenier) using a solenoid-based dispenser. Following transfer of 23 nL compound or DMSO vehicle by a pin tool, the plates were incubated 1 hr at ambient temperature, and 1 uL/well copper sulfate (700 uM final concentration) was added. The plates were centrifuged 15 s at 1000 RPM and incubated 20 hr at ambient temperature. After addition of 1.5 uL Photinus luciferase detection reagent, the plates were incubated 10 min at ambient temperature and then read by an ViewLux (Perkin Elmer) to detect luminescence.
Potency is read from the fitted curve at half-maximal effect.

SMILES | Potency | activity change, negative = inhibition
COc1cc(O)c(C(CC(=O)N2CCc3ccccc32)c2ccc3c(c2)OCO3)c(OC)c1 (stereo not given) | inactive | –
COCC1CCCCN1C(=O)c1cc(COc2ccc3ncccc3c2)on1 (stereo not given) | 9110 nM (active) | –
Cc1cccc(-c2nc3cc(NC(=O)C4CCCO4)ccc3o2)c1 (stereo not given) | 2290 nM (active) | –
COc1cc(O)c(C(CC(=O)N2CCC(C)CC2)c2ccc(OC)c(OC)c2)c(OC)c1 (stereo not given) | inactive | –
C[C@@H]1[C@H](C)CC[C@]2(C(=O)O)CC[C@]3(C)C(=CC[C@@H]4[C@@]5(C)CC[C@H](O)C(C)(C)[C@H]5CC[C@]43C)[C@@H]12 | 18200 nM (active) | –
CCOc1ncccc1C(=O)OCC(=O)Nc1ccc(-c2nc3ccc(C)cc3s2)cc1 | 363 nM (active) | –
Cc1ccc(Sc2cncc3sc(C(N)=O)cc23)cc1 | 102 nM (active) | –
CCOC(=O)c1sc(NC(=O)c2cc3c(s2)CCC(C)C3)nc1C (stereo not given) | 51.2 nM (active) | –
COc1cc(O)c(C(CC(=O)N2CCOCC2)c2ccc(C)cc2)c(OC)c1 (stereo not given) | inactive | –
CC1CCCN(C(=O)CC(c2ccc3c(c2)OCO3)c2cc(-c3ccccc3)ccc2O)C1 (stereo not given) | inactive | –
CCNC(=O)CCc1nc(-c2ccc(C(C)(C)C)cc2)no1 | 115 nM (active) | –
COc1cc(O)c(C(CC(=O)N2CCCC(C)C2)c2ccc3ccccc3c2)c(OC)c1 (stereo not given) | inactive | –
COc1cc(O)c(C(CC(=O)NC2CCC(C)CC2)c2ccc3c(c2)OCO3)c(OC)c1 (stereo not given) | inactive | –
COc1ccc(C(=O)/C=C/c2ccc(OC)cc2OC)c(O)c1 | 645 nM (active) | –
CCC(=O)C1CCCN(C(=O)CC(c2ccc3c(c2)OCO3)c2c(O)cc(OC)cc2OC)C1 (stereo not given) | inactive | –
COc1ccc(C(CC(=O)N2CCCC(C)C2)c2ccc3c(c2)OCO3)c(O)c1 (stereo not given) | inactive | –
COc1cc(O)c(C(CC(=O)N2CCCC(C(F)(F)F)C2)c2ccc3c(c2)OCO3)c(OC)c1 (stereo not given) | inactive | –
COCC1CCCN(C(=O)CC(c2ccc3c(c2)OCO3)c2c(O)cc(OC)cc2OC)C1 (stereo not given) | inactive | –
COc1cc(O)c(C(CC(=O)N2CCCC(C)(C)C2)c2ccc3c(c2)OCO3)c(OC)c1 (stereo not given) | inactive | –
COc1cc(O)c(C(CC(=O)N2CCCC(C)C2)c2cccc3ccccc23)c(OC)c1 (stereo not given) | inactive | –

SMILES | Potency | activity change, negative = inhibition
CCOc1ccc(-c2cc(CCCC(=O)NCc3cccnc3)no2)cc1 | 812 nM (active) | –
COc1cc(OC)c(C(CC(=O)N2CC(C)CC(C)C2)c2ccc3c(c2)OCO3)c(OCC(N)=O)c1 (stereo not given) | inactive | –
CC1CCCN(C(=O)CC(c2ccc3c(c2)OCO3)c2ccc3ccccc3c2O)C1 (stereo not given) | inactive | –
CC(C)(C)c1ccc(-c2noc(CCC(=O)Nc3cccnc3)n2)cc1 | 51.2 nM (active) | –
COc1cc(O)c(C(CC(=O)N(C)c2cccc(C)c2)c2ccc3c(c2)OCO3)c(OC)c1 (stereo not given) | inactive | –
COc1cc(OC)c(C(CC(=O)N2CCCC(C)C2)c2ccc3c(c2)OCO3)c(OC)c1 (stereo not given) | inactive | –
CC1=C(\C=C/C(C)=C/C=C\C(C)=C\C(=O)O)C(C)(C)CCC1 | – | -6.6% [at 20 µM] (inactive)
COc1cc(O)c(C(CC(=O)N2CCCC(C)C2)c2ccccc2C)c(OC)c1 (stereo not given) | inactive | –
Cc1cccc(C(CC(=O)NCCc2ccccc2)c2ccccc2)c1O (stereo not given) | inactive | –
COc1cc(O)c(C(CC(=O)N2CCCC(C)C2)c2ccccc2OC)c(OC)c1 (stereo not given) | inactive | –
CN(C)S(=O)(=O)c1ccc(NC(=O)/C=C/c2ccccc2Cl)cc1 | 1620 nM (active) | –
Cc1ccc(C(C)C)c(C(CC(=O)N2CCCC(C)C2)c2ccc3c(c2)OCO3)c1O (stereo not given) | inactive | –
COc1cc(O)c(C(CC(=O)N2CCCC(CN3CCCCC3)C2)c2ccc3c(c2)OCO3)c(OC)c1 (stereo not given) | inactive | –
CCC1CCCN(C(=O)CC(c2ccc3c(c2)OCO3)c2c(O)cc(OC)cc2OC)C1 (stereo not given) | inactive | –
COc1cc(O)c(C(CC(=O)N2CCCC(C)C2)c2ccc3c(c2)OCO3)c(OC)c1 (stereo not given) | inactive | –
COc1cc(O)c(C(CC(=O)N2CCCC(C#N)C2)c2ccc3c(c2)OCO3)c(OC)c1 (stereo not given) | inactive | –
COc1ccc(C(CC(=O)Nc2ccc(F)cc2)c2ccccc2)cc1 (stereo not given) | inactive | –
COC(=O)Cn1c(CN2CCc3ccccc3C2)nc2c1c(=O)n(C)c(=O)n2C | 8120 nM (active) | –
CC1CCCN(C(=O)CC(c2ccc3c(c2)OCO3)c2ccc(O)cc2O)C1 (stereo not given) | inactive | –
O=C(CCCN1C(=O)/C(=C/c2ccccc2Cl)SC1=S)Nc1cccnc1 | 645 nM (active) | –
